# In PubChem BioAssay AID2427 (National Center for Advancing Translational Sciences (NCATS), 2010):
# Calls of active or inactive are those of the source.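 The calls were made as follows: active = melting temperature shift above 3 C; inconclusive = shift above 1 C but not above 3 C; inactive = the rest.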
# Target: 15-hydroxyprostaglandin dehydrogenase [NAD(+)] (Homo sapiens) (UniProt P15428)
# Test: Thermal Shift Assay for Inhibitors of HPGD (15-Hydroxyprostaglandin Dehydrogenase)
# Details: Recombinant HPGD thermal shift, SYPRO orange DSF, at 250 µM, stronger effect = higher value
# Method: Assay Overview: Human 15-Hydroxyprostaglandin dehydrogenase (HPGD) catalyzes the inactivation of prostaglandin E2, and plays a major role in cancer biology by antagonizing the oncogenic potential of cyclooxygenase type 2 (COX2). Studies to assess the stability of human 15-PGDH in presence of compounds was performed as described (Niesen et al., 2007) with variations. References 1. Myung SJ, Rerko RM, Yan M, Platzer P, Guda K, Dotson A, Lawrence E, Dannenberg AJ, Lovgren AK, Luo G, Pretlow TP, Newman RA, Willis J, Dawson D, Markowitz SD. 15-Hydroxyprostaglandin dehydrogenase is an in vivo suppressor of colon tumorigenesis. Proc Natl Acad Sci U S A. 2006 Aug 8;103(32):12098-102. 2. Yan M, Rerko RM, Platzer P, Dawson D, Willis J, Tong M, Lawrence E, Lutterbaugh J, Lu S, Willson JK, Luo G, Hensold J, Tai HH, Wilson K, Markowitz SD. 15-Hydroxyprostaglandin dehydrogenase, a COX-2 oncogene antagonist, is a TGF-beta-induced suppressor of human gastrointestinal cancers. Proc Natl Acad Sci U S A. 2004 Dec 14;101(50):17468-73. 3. Yang L, Amann JM, Kikuchi T, Porta R, Guix M, Gonzalez A, Park KH, Billheimer D, Arteaga CL, Tai HH, Dubois R, Carbone DP, Johnson DH. Inhibition of Epidermal Growth Factor Receptor Signaling Elevates 15-Hydroxyprostaglandin Dehydrogenase in Non-Small-Cell Lung Cancer. Cancer Res. 2007 Jun 15;67(12):5587-5593. 4. Niesen FH, Berglund H, Vedadi M: The use of differential scanning fluorimetry to detect ligand interactions that promote protein stability. Nature protocols 2007; 2:2212-2221 NIH Chemical Genomics Center [NCGC] Structural Genomics Consortium [SGC]
# HPGD was diluted to a final assay concentration of 1 uM in 100 mM Tris buffer, pH 8.0, containing 0.01% Tween-20 and 1:1000 SYPRO orange dye. The final assay volume is 10 ul, with or without 200 uM of either NAD+ or NADH. Compounds were added 1:5 from appropriate stock solutions in 10% (v/v) DMSO to comprise either 50 or 250 uM final concentrations. Heat denaturation curves were recorded using a RT-PCR instrument (Mx3005p, Agilent) applying a temperature gradient of 2 degree C/min. Analysis of the data was performed using DSF Analysis vers. 2.5 (ftp://ftp.sgc.ox.ac.uk/pub/biophysics) and Prism 5.0 (GraphPad Software, Inc.)
# Chain of 15-hydroxyprostaglandin dehydrogenase [NAD(+)] (Homo sapiens) (P15428 whole entry, looked up): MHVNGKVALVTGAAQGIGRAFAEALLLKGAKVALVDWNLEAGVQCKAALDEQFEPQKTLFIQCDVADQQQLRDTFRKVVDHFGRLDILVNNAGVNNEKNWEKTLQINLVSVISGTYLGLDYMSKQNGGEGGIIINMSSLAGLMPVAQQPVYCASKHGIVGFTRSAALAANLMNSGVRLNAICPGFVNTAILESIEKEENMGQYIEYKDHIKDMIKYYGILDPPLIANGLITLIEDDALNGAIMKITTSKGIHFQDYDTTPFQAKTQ
row,Structure (SMILES),thermal shift (delta Tm)
1,Cc1ccccc1CSc1nc2ccccc2c(=O)[nH]1,6.1 C (active)
2,Cc1ccc(C)c(Cn2nnc3c(=O)[nH]c(C(=O)NCc4ccco4)nc32)c1,7.5 C (active)

# Same assay, conditions: Recombinant HPGD thermal shift, SYPRO orange DSF, measured here: delta Tm with NADH cofactor, at 250 µM, stronger effect = higher value
row,Structure (SMILES),thermal shift (delta Tm) [C]
1,Cc1ccccc1CSc1nc2ccccc2c(=O)[nH]1,0.4
2,Cc1ccc(C)c(Cn2nnc3c(=O)[nH]c(C(=O)NCc4ccco4)nc32)c1,4.8
